These results are taken from PubChem BioAssay (EPA / NIEHS).

The structures appear in SMILES notation. “And” between values parts separate entries of the source, which are not always exact repeats. Equal values may be shown once. The source made the active and inactive calls. The calls were made as follows: active = hit-call score of the fitted dose curve at least 0.9, where 1 is the maximum; inactive = score below 0.9.

The nature of the experiment: BSK_BT_PBMCCytotoxicity: PBMC Cytotoxicity Assessment in the BioMAP Diversity Plus: BT Assay (AID 2284225). The following applies: primary human B cells with PBMC. On the procedure: BSK_BT is a cell-based, multiplexed-readout assay that uses B cell and peripheral blood mononuclear cells, a human vascular primary cell co-culture, with measurements taken at 24 hours after chemical dosing in a microplate: 96-well plate.BSK_BT_PBMCCytotoxicity is an assay component measured in the BSK_BT assay. It measures dehydrogenase activity, a form of viability reporter, as detected with fluorescence intensity signals by Alamar Blue Reduction technology.Data from the assay component BSK_BT_PBMCCytotoxicity was analyzed at the endpoint, BSK_BT_PBMCCytotoxicity, in the positive analysis fitting direction relative to DMSO as the negative control and baseline of activity. Using a type of viability reporter, gain or loss-of-signal activity can be used to understand cellular changes in viability. To generalize the intended target to other relatable targets, this assay endpoint is annotated to the 'cell cycle' intended target family, where the subfamily is 'cytotoxicity'.
The levels of cell surface (or secreted, indicated by the prefix "s") biomarker endpoints were measured by ELISA. Overt cytotoxicity to cells in confluent adherent cultures (all systems other than the BT system) was assessed by measuring total protein levels using sulforhodamine B (SRB) staining in parallel cultures at the time of biomarker measurements, indicated as SRB endpoints. For proliferation assays for adherent cell types, individual cell types are cultured at sub-confluence and relative cell numbers quantified by SRB staining at time points optimized for each system (48 h: 3C and CASM3C systems; 72 h: BT and HDF3CGF systems; 96 h: SAg system). SRB was performed by staining cells with 0.1% SRB after fixation with 10% TCA and reading wells at 560 nm.Viability and proliferation of PBMC (T cells) was quantified by Alamar Blue reduction for the SAg and BT systems. For PBMC viability (referred to as PBMC Cytotoxicity within the assay endpoint names), cells were plated (75,000/well in a 96-well plate) and then chemical samples added for 1 h before addition of activators, SEB and TSST-1 (20 ng/mL final concentration each). Cells were incubated for 90 h. Then, Alamar Blue (20 uL/well) (Invitrogen, Cat DAL1100) was added for 6 h, and the plates were read with a fluorescence microplate reader at 546/580 nm (excitation/emission). For PBMC proliferation, cells were plated and activated as above but incubated for only 16 h prior to addition of Alamar Blue. Plates were read after 6 h.
Consider `CN(C)CCC(c1ccc(Cl)cc1)c1ccccn1` (stereo not given), for which the result was inactive.
Same read-out and setting: to `CCCCCCCCCC/C=C/C1CC(=O)OC1=O` (stereo not given) belongs “inactive”.
Turning to `CN(C)c1ccc(C(c2ccccc2)c2ccc(N(C)C)cc2)cc1`, the concentration at half-maximal activity (AC50) (in general, the concentration at which the activity in the assay is half-maximal) was 33.7 µM (active).
For `Cc1cc(-n2nc3ccc(Cl)cc3n2)c(O)c(C(C)(C)C)c1`, the result was inactive.
With `OC(C(F)(F)F)(C(F)(F)F)C(O)(C(F)(F)F)C(F)(F)F`, the AC50 was 55.4 µM (active) and 36.9 µM (active).
For the compound `CC[N+](CC)(CC(=O)Nc1c(C)cccc1C)Cc1ccccc1`, the result was inactive.
As for `COC(=O)/C=C\C(=O)OC`, the outcome was inactive.
As to `CCCCCCCCCCCCCCCCCC[N+](C)(C)C`, the concentration at half-maximal activity (AC50) was 4.37 µM (active).
For `Oc1cccc2ccccc12`, the result was inactive.
Same read-out and setting: to `CCCCCCC(O)CCCCCCCCCCC(=O)OC` (stereo not given) belongs “inactive”; to `O=C(C(=O)c1ccccc1)c1ccccc1`, “inactive”; to `Cc1cccnc1`, “inactive”.
As for `CCCCCCCCCCC1CO1` (stereo not given), the outcome was inactive.
Still for that read-out and setting: to `CC(C)CC(=O)CC(C)CC(C)C` (stereo not given) belongs “inactive”.
As to `Sc1nc2ccccc2s1`, the result was inactive.
